Most compounds without a hit are left out; they make up all but 4.9% or so of the library.
HSP90 refold inh = inhibitors of HSP90 luciferase refolding in rabbit reticulocyte lysate. hit rate 0.91% among 290,000. inhibition, % at 5.6 µM. luciferase refolding luminescence, 3 h;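 active = inhibition above the screen-wide mean plus 3 SD, computed separately per campaign, cut at about 16% in these data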;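 note: 0% = DMSO wells and 100% = 60 µM geldanamycin wells; inhibitors lower the luminescence because luciferase stays unfolded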
dFosB act-1 = activators of mouse delta FosB homodimer; P13346; purified delta FosB, TAMRA-CDK5 oligo fluorescence polarization; percent of positive-control signal above neutral wells; activation, % at 25 µM; hit rate 0.99% among 340,000;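 active = mean activation above about 17%, with every replicate also reaching it, limit read from the data, passing the limit was not always enough; inconclusive = only one of the two conditions met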
Target sequence (P13346 whole entry, looked up): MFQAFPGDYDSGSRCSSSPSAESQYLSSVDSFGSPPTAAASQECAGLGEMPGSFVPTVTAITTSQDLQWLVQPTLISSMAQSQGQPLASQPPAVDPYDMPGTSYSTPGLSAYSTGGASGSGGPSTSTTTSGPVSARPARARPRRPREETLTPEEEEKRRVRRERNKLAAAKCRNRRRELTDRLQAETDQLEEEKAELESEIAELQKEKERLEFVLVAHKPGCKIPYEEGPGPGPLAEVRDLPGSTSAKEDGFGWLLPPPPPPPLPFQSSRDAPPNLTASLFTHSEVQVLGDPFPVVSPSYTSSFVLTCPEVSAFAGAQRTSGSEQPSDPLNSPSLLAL
Platelet DG rel = platelet dense granule release activity | human platelet-rich plasma, SFLLRN dense granule ATP release, luminescence | inhibition, %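 (compounds screened at 7.5 µM in platelet-rich plasma)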 | AID 1663 | hit rate 0.22% among 300,000;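 active = mean replicate score, as percent of positive control, at or above 50; inconclusive = mean below 50 but at least one replicate at or above 50; inactive = mean and every replicate below 50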
HSF1 inhib = HSF1 inhibition; hit rate 0.77% among 300,000; activity change, negative = inhibition, % at 7.5 µM (by protocol); NIH3T3-HGL HSE-luciferase, MG132-induced, luminescence 8 h; active compounds read low;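 active = more than half of replicate wells show activity change below -50%, luminescence cut by over half; inconclusive = some wells, but at most half, below -50%; inactive = no replicate well below -50%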;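 note: luciferase reports HSF-1 transcriptional activity via heat shock element; 0% = median of DMSO wells and -100% = zero luminescence signal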
HSF-1 act = increases HSF-1 driven luciferase reporter signal | NIH3T3-HGL HSF-1 luciferase reporter, MG132, 8 h; 100% = twice DMSO control signal | activation, % at 9 µM | AID 504408 | hit rate 1.7% among 300,000;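 active = mean replicate activation of at least 50% with a set share of replicates each reaching 50%; inconclusive = only one of those two conditions met; inactive = mean below 50% and too few replicates reaching it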;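 note: 0% = median of the neutral control wells and 100% = twice that signal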
MPTP inh = inhibitors of mitochondrial permeability transition pore | hit rate 1.4% among 360,000 | isolated mouse mitochondria, Ca2+ swelling absorbance, 30 min | AID 602449 | inhibition, % at 10 µM;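 active = inhibition of 50% or more, scaled per plate between neutral and stimulator controls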;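 note: 0% = DMSO wells given calcium and 100% = 1 mM EGTA wells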
dFosB act-2 = delta FosB (mouse) homodimer activation. shares compounds with dFosB act-1. AID 588690. 2,400 tested, under 10 active. purified delta FosB, TAMRA-CDK5 oligo fluorescence polarization; normalised: neutral wells 0, positive control 100. activation, % at 24.9 µM;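 active = highest replicate activation at or above 34% and every replicate reaching that threshold; inconclusive = meets only one of the two criteria; inactive = meets neither criterion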;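 note: higher polarization means more probe DNA bound by delta FosB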
* = called active by the depositor; ? = inconclusive; . = no result shown.

SMILES	HSP90 refold inh	dFosB act-1	Platelet DG rel	HSF1 inhib	HSF-1 act	MPTP inh	dFosB act-2
CCn1nnnc1SCC(=O)NCc1ccc2c(c1)OCO2	0	-1	5	-1	-4	0	.
COC(=O)c1ccc(NC(=O)c2c(C(=O)Nc3ccccc3)sc3nc(C)cc(=O)n23)cc1	-5	92*	0	2	-1	0	1
CCN(CC(=O)Nc1ccc(NC(C)=O)cc1)C(=O)/C=C/c1cn(-c2ccccc2)nc1-c1ccc(F)cc1	.	21*	3	-2	3	1	1
COc1ccc(S(=O)(=O)Nc2ccc3c(c2)C(=O)N([C@H](C)CO)C[C@H](C)[C@@H](CN(C)S(=O)(=O)c2cn(C)cn2)OCCCC[C@H](C)O3)cc1	.	.	.	.	.	-1	.
CC1(CC(=O)N/N=C/c2ccc(-c3ccc(C(=O)O)cc3)o2)OCCO1	-1	1	4	-6	7	-1	.
Cc1ccc(O)c(N=CC2=C(O)c3ccccc3C2=O)c1	11	-11	20	6	10	4	.
O=C(CCNC(=O)c1ccccc1Cl)Nc1cc(C(F)(F)F)ccc1Cl	0	34*	-7	-3	-14	0	6
COc1cc(/C=N/NC(=O)C(=O)NCC2CCCO2)ccc1OCC(=O)N1CCOCC1 (configuration not stated)	1	1	-1	-8	-7	-1	.
Cc1ccc(C(=O)NCCCN2CCOCC2)c(Cl)c1	0	-6	10	3	7	0	.
Cc1ccc2c(c1)/C(=N/OS(=O)(=O)c1ccccc1)CCS2	0	-3	-1	-5	-6	2	.
CC(=O)c1cccc(NC(=O)CC2S/C(=N/N=C/c3cccs3)NC2=O)c1 (configuration not stated)	-1	40*	-13	-3	3	1	-6
Cc1cccc(N(C(=O)c2csnn2)C(C(=O)NCc2ccccc2)c2ccc(C)o2)c1 (configuration not stated)	2	-9	4	-2	-9	0	.
Cc1ccc(NC(=O)/C(C#N)=C/c2ccc(C)s2)c(C)c1	-4	17*	8	10	12	2	4
O=C(Nc1ccc(OC(=O)c2ccccc2)c(-c2nc3ccccc3s2)c1)c1ccccc1	0	18*	3	0	21	8	6
CSc1ccccc1NC(=O)Cn1nnc(-c2ccc(S(C)(=O)=O)cc2)n1	7	30*	3	0	6	3	6
COc1ccc(-n2c(-c3cnccn3)n[nH]c2=S)cc1	-1	4	11	-1	-3	1	.
CCC(C)(C)NC(=O)c1ccc(Sc2nncn2C)c([N+](=O)[O-])c1	0	2	-9	-13	-7	24	.
Cn1nc(-c2ccc(C(=O)Nc3ccc(F)cc3)cc2)c2ccccc2c1=O	-6	51*	-1	-2	4	-1	-2
O=C(CSc1n[nH]c(-c2ccccc2)n1)Nc1ccc(F)cc1F	3	-9	10	1	-11	1	.
CN(C)CCN(C(=O)c1ccco1)c1nc2cc3c(cc2s1)OCCO3	-4	30*	-3	-17	-11	-1	-4
Cc1cc(C)cc(C(=O)OCC(=O)NC(=O)NC2CCCC2)c1	.	-17	.	.	.	0	.
CCC(=O)Nc1nnc(SCC(=O)NCc2ccc3c(c2)OCO3)s1	-4	23*	10	-5	-7	0	-1
Nc1nc(SCC(=O)Nc2ccc(F)cc2)[nH]c(=O)c1NC(=O)c1ccc(F)c(F)c1	2	27*	30	-3	0	-1	-1
COc1ccc(C(=O)Nc2nnc(SCC(=O)NC3CCCC3)s2)c(OC)c1	11	-6	-7	9	30	3	.
C=CCN(c1ccccc1OC)S(=O)(=O)c1ccc(Cl)c(C(=O)NCc2ccco2)c1	.	.	.	.	.	1	.
SMILES	HSP90 refold inh	dFosB act-1	Platelet DG rel	HSF1 inhib	HSF-1 act	MPTP inh	dFosB act-2
COc1cc(C(=O)NCc2ccc(-c3nc4ccccc4o3)cc2)cc(OC)c1OC	4	27*	5	-5	22	0	5
CN(C)c1nc(NCc2ccccc2)nc(N/N=C/c2ccccc2F)n1	-3	.	1	1	13	.	.
O=C(CSc1nnnn1-c1ccc(Cl)cc1)NC(=O)Nc1ccc2c(c1)OCCO2	-3	21*	0	15	28	7	7
COc1ccc(C(=O)NCC(=O)Nc2ccc(-c3ccccc3)cc2)cc1	2	38*	-7	-4	3	0	-1
O=C(Nc1nc(-c2ccc(F)cc2)cs1)c1cccnc1	0	34*	-8	5	-6	0	1
COCCN(C(=O)COC(=O)/C=C/c1ccc(SC)cc1)c1c(N)n(Cc2ccccc2)c(=O)[nH]c1=O	.	21*	.	.	.	0	1
Cc1nn(-c2ccc(F)cc2)c(Cl)c1/C=N/NC(=O)c1cccs1	-3	39*	-3	16	20	1	-3
Cc1cc(NC(=O)CC2(CC(=O)O)CCCC2)n(C)n1	2	5	10	0	-1	-1	.
O=C(Nc1ccc(Cl)cc1)NN1CC(=O)N(c2cccc(C(F)(F)F)c2)CC1=O	-3	31*	-2	2	5	2	-1
COc1cc(CC(=O)OCC(=O)NC2CCCC2)cc(OC)c1OC	.	6	.	.	.	-3	.
Cc1nn(CC(=O)NCCCN2CCN(Cc3ccccc3)CC2)c(=O)c2cc(-c3ccccc3)nn12	2	-1	4	-2	-5	12	.
CCOc1cc(/C=N/NC(=O)C(=O)NCc2ccc3c(c2)OCO3)ccc1OCC(=O)N1CCOCC1	-3	20*	6	-4	4	-1	0
NS(=O)(=O)c1ccc(CCNC(=O)C2CCC(Cn3c(=S)[nH]c4ccccc4c3=O)CC2)cc1 (configuration not stated)	-3	18*	-1	-6	6	-1	3
COc1cccc(-n2c(SCC(=O)Nc3cc(C)on3)nc3c([nH]c4ccccc43)c2=O)c1	2	39*	3	-2	-1	-3	3
CC(C)(CCO)NC(=S)NC1CC2C=CC1C2 (configuration not stated)	5	-5	-7	-3	-3	1	.
COc1ccc(CC(=O)Nc2ccc(NC(=O)c3ccccc3F)cc2)cc1	4	20*	15	-3	-2	-1	-1
CCOc1ccc(C2=Nc3ccccc3C(c3ccc(N4CCOCC4)cc3)=NN2)cc1	-2	-1	0	15	50	6	.
CC(C)(C)c1cc(NC(=O)C2(C)CCN2C(=O)C2(c3ccccc3)CCCC2)no1 (configuration not stated)	.	.	.	.	.	-1	.
NS(=O)(=O)c1ccc(CCNC(=O)c2ccc(NC3=NC4CS(=O)(=O)CC4S3)cc2)cc1 (configuration not stated)	-5	18*	-3	-3	-5	0	5
CC(C)CN(C(=O)CSc1nnnn1-c1ccccc1)c1c(N)n(CC(C)C)c(=O)[nH]c1=O	-2	38*	3	-11	-4	-1	3
